# According to PubChem BioAssay (NCI):
# The panel holds about 79,000 compounds, 15% with a hit somewhere; the sample as a whole holds those more often. A number with no mark means an inactive call. Active and inactive are the calls of the source. Cut-off read from the data, not from the text of the source: active = growth inhibition above about 70%; inactive = the rest.
# Key:
# [1] = NCI Yeast Anticancer Drug Screen. Data for the rad52 strain (AID 147);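 note: 0% = growth of vehicle-treated control cultures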; conditions: S. cerevisiae rad52 mutant growth inhibition, hits give high values
# Summary of the method: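 Growth of repair-deficient yeast cells was compared between compound-treated and vehicle-treated cultures to give percent inhibition.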
# [2] = NCI Yeast Anticancer Drug Screen. Data for the wt1 strain (AID 149);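 note: 0% = growth of vehicle-treated wt1 cultures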; conditions: S. cerevisiae wt1 strain (SPY 50644) growth inhibition, hits give high values
# Summary of the method: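 wt1 strain grown with compound or vehicle; inhibition taken from the growth difference.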
# [3] = NCI Yeast Anticancer Drug Screen. Data for the rad50EPP+ strain (AID 151);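 note: 0% = growth of vehicle-treated control cultures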; conditions: S. cerevisiae rad50 mutant strain, hits give high values
# Summary of the method: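 Measured: growth inhibition of rad50EPP+ yeast. Reference: vehicle-treated controls. Screen uses strains with defined genetic alterations in DNA damage repair or cell cycle control.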
# [4] = NCI Yeast Anticancer Drug Screen. Data for the mgt1 strain (AID 153); conditions: S. cerevisiae mgt1 mutant growth inhibition, hits give high values
# Summary of the method: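 Compounds were applied to mgt1 mutant yeast, and growth was then compared against vehicle-treated control cultures to give percent inhibition.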
# [5] = NCI Yeast Anticancer Drug Screen. Data for the rad50 strain (AID 155);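 note: 0% = growth of vehicle-only cultures of the same strain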; conditions: S. cerevisiae rad50 strain growth inhibition, hits give high values
# Summary of the method: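 DNA repair mutant yeast, compound exposure, growth read-out; inhibition is taken relative to vehicle.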
# [6] = NCI Yeast Anticancer Drug Screen. Data for the mec2-1 strain (AID 157); conditions: S. cerevisiae mec2-1 strain, hits give high values
# Summary of the method: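 Compounds were applied to mec2-1 yeast cells. Their growth was then compared with that of vehicle-treated cultures to give growth inhibition.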
# [7] = NCI Yeast Anticancer Drug Screen. Data for the rad14 strain (AID 159);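 note: 0% = growth of vehicle-treated control cultures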; conditions: S. cerevisiae rad14 strain growth inhibition, hits give high values
# Summary of the method: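 DNA repair-defective yeast, compound-exposed; % growth inhibition derived by comparison with vehicle-treated controls.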
# [8] = NCI Yeast Anticancer Drug Screen. Data for the sgs1 mgt1 strain (AID 161);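 note: 0% = growth of cultures given vehicle only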; conditions: S. cerevisiae sgs1 mgt1 strain, hits give high values
# Summary of the method: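 Percent growth inhibition was derived by comparing compound-exposed mutant yeast with vehicle-exposed cultures. The strain carries alterations in DNA damage repair.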
# [9] = NCI Yeast Anticancer Drug Screen. Data for the CLN2oe strain (AID 163);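 note: 0% = growth of vehicle-only control cultures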; conditions: S. cerevisiae CLN2oe strain, hits give high values
# Summary of the method: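 Cells of an engineered yeast line with disturbed cell-cycle regulation are treated with compound. Inhibition of growth is then calculated relative to the vehicle-treated reference.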
# [10] = NCI Yeast Anticancer Drug Screen. Data for the cln2 rad14 strain (AID 165);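 note: 0% = growth equal to vehicle treated cultures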; conditions: S. cerevisiae cln2 rad14 strain, hits give high values
# Summary of the method: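 Strain: cln2 rad14 yeast, altered in cell cycle control and DNA damage repair. Read-out: growth inhibition vs vehicle.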
# [11] = NCI Yeast Anticancer Drug Screen. Data for the bub3 strain (AID 167); conditions: S. cerevisiae bub3 mutant strain, hits give high values
# Summary of the method: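 In this screen, a yeast mutant lacking normal mitotic checkpoint function is challenged with compound. Relative growth versus vehicle gives the inhibition value.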
# [12] = NCI Yeast Anticancer Drug Screen. Data for the wt2 strain (AID 169);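 note: 0% = growth of vehicle-treated yeast cultures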; conditions: S. cerevisiae wt2 strain growth inhibition, hits give high values
# Summary of the method: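 Growth of compound-treated yeast is measured and expressed as inhibition relative to vehicle-only controls.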
# [13] = NCI Yeast Anticancer Drug Screen. Data for the mlh1 strain (AID 171);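 note: 0% = growth of vehicle-treated control cultures of the same strain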; conditions: S. cerevisiae mlh1 strain growth inhibition, hits give high values
# Summary of the method: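 Test agents were incubated with yeast bearing a defined DNA damage repair or cell cycle control alteration; values are growth inhibition normalised to vehicle-treated cultures.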
# [14] = NCI Yeast Anticancer Drug Screen. Data for the sgs1 strain (AID 173);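 note: 0% = growth of vehicle-only control cultures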; conditions: S. cerevisiae sgs1 mutant, hits give high values
# Summary of the method: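 Strain with an altered DNA repair or cell cycle pathway exposed to compound. Growth then measured. Value = inhibition versus vehicle control.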
# [15] = NCI Yeast Anticancer Drug Screen. Data for the mlh1 rad18 strain (AID 175); conditions: S. cerevisiae mlh1 rad18 strain growth inhibition, hits give high values
# Summary of the method: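 A repair-deficient yeast strain is exposed to test compound, and growth is scored relative to vehicle-treated controls.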
# [16] = NCI Yeast Anticancer Drug Screen. Data for the rad18 strain (AID 177); conditions: S. cerevisiae rad18 mutant growth inhibition, hits give high values
# Summary of the method: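 DNA-repair-defective yeast; compound treatment; growth inhibition scored against vehicle.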
# [17] = at 5.0 µM (retest, dose inferred, filed as 0.5)
# [18] = at 50.0 µM (retest, dose inferred, filed as 5.0)
smiles,measurement,setting,value
O=C1c2cc([N+](=O)[O-])ccc2-c2cccc(F)c21,growth inhibition,[1]; at 1.2 µM,14%
same,growth inhibition,[1]; at 3.7 µM,31%
same,growth inhibition,[1]; at 11.0 µM,57%
same,growth inhibition,[1]; at 33.0 µM,82% (active)
same,growth inhibition,[1]; at 100.0 µM,87% (active)
same,growth inhibition,[2]; at 1.2 µM,-1%
same,growth inhibition,[2]; at 3.7 µM,-2%
same,growth inhibition,[2]; at 11.0 µM,8%
same,growth inhibition,[2]; at 33.0 µM,10%
same,growth inhibition,[2]; at 100.0 µM,20%
same,growth inhibition,[3]; at 1.2 µM,9%
same,growth inhibition,[3]; at 3.7 µM,27%
same,growth inhibition,[3]; at 11.0 µM,49%
same,growth inhibition,[3]; at 33.0 µM,69%
same,growth inhibition,[3]; at 100.0 µM,75% (active)
same,growth inhibition,[4]; at 1.2 µM,1%
same,growth inhibition,[4]; at 3.7 µM,-5%
same,growth inhibition,[4]; at 11.0 µM,12%
same,growth inhibition,[4]; at 33.0 µM,20%
same,growth inhibition,[4]; at 100.0 µM,28%
same,growth inhibition,[5]; at 1.2 µM,12%
same,growth inhibition,[5]; at 3.7 µM,32%
same,growth inhibition,[5]; [17],7%
same,growth inhibition,[5]; at 11.0 µM,61%
same,growth inhibition,[5]; at 33.0 µM,84% (active)
same,growth inhibition,[5]; [18],60%
same,growth inhibition,[5]; at 50.0 µM,91.9% (active)
same,growth inhibition,[5]; at 100.0 µM,83% (active)
same,growth inhibition,[6]; at 1.2 µM,0%
same,growth inhibition,[6]; at 3.7 µM,3%
same,growth inhibition,[6]; [17],1%
same,growth inhibition,[6]; at 11.0 µM,13%
same,growth inhibition,[6]; at 33.0 µM,23%
same,growth inhibition,[6]; [18],7%
same,growth inhibition,[6]; at 50.0 µM,59.7%
same,growth inhibition,[6]; at 100.0 µM,41%
same,growth inhibition,[7]; at 1.2 µM,5%
same,growth inhibition,[7]; at 3.7 µM,11%
same,growth inhibition,[7]; at 11.0 µM,26%
same,growth inhibition,[7]; at 33.0 µM,42%
same,growth inhibition,[7]; at 100.0 µM,61%
same,growth inhibition,[8]; [17],12%
same,growth inhibition,[8]; [18],41%
same,growth inhibition,[8]; at 50.0 µM,67.3%
same,growth inhibition,[9]; at 1.2 µM,-2%
same,growth inhibition,[9]; at 3.7 µM,0%
same,growth inhibition,[9]; at 11.0 µM,6%
same,growth inhibition,[9]; at 33.0 µM,15%
same,growth inhibition,[9]; at 100.0 µM,22%
same,growth inhibition,[10]; [17],18%
same,growth inhibition,[10]; [18],30%
same,growth inhibition,[10]; at 50.0 µM,54.9%
same,growth inhibition,[11]; at 1.2 µM,-4%
same,growth inhibition,[11]; at 3.7 µM,-7%
same,growth inhibition,[11]; [17],1%
same,growth inhibition,[11]; at 11.0 µM,8%
same,growth inhibition,[11]; at 33.0 µM,16%
same,growth inhibition,[11]; [18],8%
same,growth inhibition,[11]; at 50.0 µM,33.1%
same,growth inhibition,[11]; at 100.0 µM,25%
same,growth inhibition,[12]; at 1.2 µM,-1%
same,growth inhibition,[12]; at 3.7 µM,3%
same,growth inhibition,[12]; at 11.0 µM,4%
same,growth inhibition,[12]; at 33.0 µM,17%
same,growth inhibition,[12]; at 100.0 µM,46%
same,growth inhibition,[13]; at 1.2 µM,-3%
same,growth inhibition,[13]; at 3.7 µM,5%
same,growth inhibition,[13]; at 11.0 µM,13%
same,growth inhibition,[13]; at 33.0 µM,22%
same,growth inhibition,[13]; at 100.0 µM,44%
same,growth inhibition,[14]; at 1.2 µM,3%
same,growth inhibition,[14]; at 3.7 µM,10%
same,growth inhibition,[14]; at 11.0 µM,21%
same,growth inhibition,[14]; at 33.0 µM,34%
same,growth inhibition,[14]; at 100.0 µM,52%
same,growth inhibition,[15]; [17],9%
same,growth inhibition,[15]; [18],64%
same,growth inhibition,[15]; at 50.0 µM,82.5% (active)
same,growth inhibition,[16]; at 1.2 µM,45%
same,growth inhibition,[16]; at 3.7 µM,78% (active)
same,growth inhibition,[16]; at 11.0 µM,90% (active)
same,growth inhibition,[16]; at 33.0 µM,93% (active)
same,growth inhibition,[16]; at 100.0 µM,89% (active)
Nc1nc(Cl)c(Cl)c(Cl)n1,growth inhibition,[1]; at 1.2 µM,1%
same,growth inhibition,[1]; at 3.7 µM,8%
same,growth inhibition,[1]; at 11.0 µM,32%
same,growth inhibition,[1]; at 33.0 µM,88% (active)
same,growth inhibition,[1]; at 100.0 µM,99% (active)
same,growth inhibition,[2]; at 1.2 µM,-2%
same,growth inhibition,[2]; at 3.7 µM,1%
same,growth inhibition,[2]; at 11.0 µM,14%
same,growth inhibition,[2]; at 33.0 µM,57%
same,growth inhibition,[2]; at 100.0 µM,99% (active)
same,growth inhibition,[3]; at 1.2 µM,0%
same,growth inhibition,[3]; at 3.7 µM,34%
same,growth inhibition,[3]; at 11.0 µM,89% (active)
same,growth inhibition,[3]; at 33.0 µM,93% (active)
same,growth inhibition,[3]; at 100.0 µM,99% (active)
same,growth inhibition,[4]; at 1.2 µM,1%
same,growth inhibition,[4]; at 3.7 µM,5%
same,growth inhibition,[4]; at 11.0 µM,20%
same,growth inhibition,[4]; at 33.0 µM,90% (active)
same,growth inhibition,[4]; at 100.0 µM,99% (active)
same,growth inhibition,[5]; at 1.2 µM,2%
same,growth inhibition,[5]; at 3.7 µM,3%
same,growth inhibition,[5]; [17],44%
same,growth inhibition,[5]; at 11.0 µM,17%
same,growth inhibition,[5]; at 33.0 µM,51%
same,growth inhibition,[5]; [18],100% (active)
same,growth inhibition,[5]; at 50.0 µM,47.3%
same,growth inhibition,[5]; at 100.0 µM,99% (active)
same,growth inhibition,[6]; at 1.2 µM,2%
same,growth inhibition,[6]; at 3.7 µM,14%
same,growth inhibition,[6]; [17],28%
same,growth inhibition,[6]; at 11.0 µM,42%
same,growth inhibition,[6]; at 33.0 µM,99% (active)
same,growth inhibition,[6]; [18],99% (active)
same,growth inhibition,[6]; at 50.0 µM,72.4% (active)
same,growth inhibition,[6]; at 100.0 µM,99% (active)
same,growth inhibition,[7]; at 1.2 µM,3%
same,growth inhibition,[7]; at 3.7 µM,8%
same,growth inhibition,[7]; at 11.0 µM,30%
same,growth inhibition,[7]; at 33.0 µM,99% (active)
same,growth inhibition,[7]; at 100.0 µM,99% (active)
same,growth inhibition,[8]; [17],59%
same,growth inhibition,[8]; [18],99% (active)
same,growth inhibition,[8]; at 50.0 µM,32.3%
same,growth inhibition,[9]; at 1.2 µM,-1%
same,growth inhibition,[9]; at 3.7 µM,0%
same,growth inhibition,[9]; at 11.0 µM,14%
same,growth inhibition,[9]; at 33.0 µM,30%
same,growth inhibition,[9]; at 100.0 µM,99% (active)
same,growth inhibition,[10]; [17],7%
same,growth inhibition,[10]; [18],99% (active)
same,growth inhibition,[10]; at 50.0 µM,13.8%
same,growth inhibition,[11]; at 1.2 µM,-4%
same,growth inhibition,[11]; at 3.7 µM,1%
same,growth inhibition,[11]; [17],27%
same,growth inhibition,[11]; at 11.0 µM,18%
same,growth inhibition,[11]; at 33.0 µM,92% (active)
same,growth inhibition,[11]; [18],99% (active)
same,growth inhibition,[11]; at 50.0 µM,-8.05%
same,growth inhibition,[11]; at 100.0 µM,99% (active)
same,growth inhibition,[12]; at 1.2 µM,0%
same,growth inhibition,[12]; at 3.7 µM,4%
same,growth inhibition,[12]; at 11.0 µM,17%
same,growth inhibition,[12]; at 33.0 µM,80% (active)
same,growth inhibition,[12]; at 100.0 µM,99% (active)
same,growth inhibition,[13]; at 1.2 µM,-2%
same,growth inhibition,[13]; at 3.7 µM,3%
same,growth inhibition,[13]; at 11.0 µM,18%
same,growth inhibition,[13]; at 33.0 µM,93% (active)
same,growth inhibition,[13]; at 100.0 µM,99% (active)
same,growth inhibition,[14]; at 1.2 µM,1%
same,growth inhibition,[14]; at 3.7 µM,14%
same,growth inhibition,[14]; at 11.0 µM,45%
same,growth inhibition,[14]; at 33.0 µM,99% (active)
same,growth inhibition,[14]; at 100.0 µM,99% (active)
same,growth inhibition,[15]; [17],80% (active)
same,growth inhibition,[15]; [18],99% (active)
same,growth inhibition,[15]; at 50.0 µM,30.4%
